# Source: PubChem BioAssay AID504467 (National Center for Advancing Translational Sciences (NCATS), 2011)
# The whole screen tested about 330,000 compounds, of which about 7,700 (2.3%) were called active. About 26% were inconclusive and are not listed. The list comes from a sample in which actives are over-represented; it also holds similar structures and randomly drawn compounds. Unmarked numbers belong to inactive results. Calls come from the whole dose curve; as a rule, active = well fitted inhibition curve with a large enough effect; inconclusive = small, poorly fitted or top-dose-only effect, or effect the other way; inactive = flat fitted curve, though single readings scatter.
# Assay: qHTS screen for small molecules that inhibit ELG1-dependent DNA repair in human embryonic kidney (HEK293T) cells expressing luciferase-tagged ELG1; note: nearly all actives have a fitted effect of over 55% in size
# Conditions: HEK293T ELG1-luciferase reporter, luminescence, 16 h, DNA damage induced by 5-fluorouridine; series mostly up to 46.1 µM; activity change, negative = inhibition: at the top concentration
# From the text: NIH Molecular Libraries Probe Production Network [MLPCN] NIH Chemical Genomics Center [NCGC] MLPCN Grant: 1 R03 MH092164-01 Assay Provider: Kyungjae Myung, NHGRI, NIH Keywords: MLPCN, qHTS, NCGC, genotoxicity, cancer Assay Overview: Cancer cells divide rapidly compared to normal cells in the body. During cell division, cancer cells need to duplicate their genome by DNA replication. The failure of genome duplication leads to cancer cells' death. Therefore, inhibitors of DNA replication could specifically kill cancer cells. Based on this concept, many chemotherapeutic agents were developed and have been used to treat cancer patients. However, there are a limited number of agents available in the clinical setting, and some of those that do exist have low efficacy and severe side effects. Therefore, if we can find the compounds that effectively block DNA replication either by directly damaging DNA or by inhibiting other cellular mechanisms, the options for cancer treatment will be broadened. With this in mind, we developed a quantitative high-throughput ELG1-luciferase reporter gene assay. Small molecules that specifically block ELG1 function in response to DNA damage can be identified by monitoring the suppression of luciferase activity. Since ELG1 defines a pathway for repairing DNA damage, agents blocking ELG1 function can be used to sensitize cancer cells to chemotherapeutic agents whose mechanism of action involves the induction of DNA damage.
# Assay Protocol Summary: For genotoxicity screening, 2,000 cells in 4 uL/well were dispensed into white, solid-bottom 1536-well plates using a solenoid-based dispenser. Following transfer of 1 uL 5-Fluorouridine and 23 nL compound or DMSO vehicle by a pin tool, the plates were incubated 16 hr at 37 °C and 5% CO2. 5 ul ONE-Glo (Promega) was then added to each plate and following a 30 min incubation at room temperature, luciferase activity was quantified on a ViewLux CCD-based plate reader.
# % is set by controls: 0 for no effect and ±100 for the full control effect; potency is the fitted concentration of half-maximal effect.
Compound,Potency,"activity change, negative = inhibition"
COc1ccc(OC)c(S(=O)(=O)Nc2c(C)nn(C)c2C)c1,,-6.93%
COc1cccc(CNc2ncc(-c3ccccc3)n2C)c1,,-18.4%
C=CCn1cc(C(=O)NCc2ccc(Cl)cc2)c(=O)c2cc(S(=O)(=O)N(CC)CC)ccc21,8.2 µM (active),
CCOc1ccc(S(=O)(=O)Nc2cccc(C(=O)NCC3(N4CCCCC4)CCCCC3)c2)cc1,,-6.27%
CN(C)C(CNC(=O)c1cccc(S(=O)(=O)Nc2ccc(Br)cc2)c1)c1ccco1 (centres undefined),,-0.472%
Cc1nc(N2CCN(c3ccccn3)CC2)c2c(C)c(C(=O)Nc3ccc(F)c(Cl)c3)sc2n1,3.26 µM (active),
COc1ccc(C2=NS(=O)(=O)N(C)C(C(=O)N(C)Cc3ccccc3)=C2)cc1,,-10.3%
Cc1ccc(/C=C2/SC(=S)N(CCC(=O)NCCCN3CCOCC3)C2=O)cc1,,3.39%
CCOC(=O)c1cccc(NC(=O)CCc2c(C)nc3ncnn3c2C)c1,,-7.17%
COc1ccc(Cc2nnc(N/N=C/c3ccccc3O)[nH]c2=O)cc1OC,4.11 µM (active),
CCN(CC)CCCNC(=O)c1c(O)c2cc(F)cc3c2n(c1=O)C(C)CC3 (centres undefined),,14.1%
O=C(/C=C\c1cn(-c2ccccc2)nc1-c1cccs1)N1CCOCC1,16.4 µM (active),
COc1ccccc1C(=O)Nc1ccc(OCc2nnc3c4ccccc4c(C)nn23)cc1,20.6 µM (active),
CC1(C)CC(=O)C=C(c2cccc3c2Oc2ccccc2S3)C1,,13%
c1ccc(-n2nnnc2-c2cccnc2)cc1,,-4.14%
NC(=O)Nc1ccc(C(=O)OCC(=O)NC2CCCc3ccccc32)cc1 (centres undefined),,3.15%
CCOC(=O)C1=C(C)Nc2nc3ccccc3n2C1c1cccs1 (centres undefined),,-0.153%
COc1ccc(NC(=O)CN2C(=O)C(c3ccccc3)=NC23CCCCCC3)cc1OC,23.1 µM (active),
COc1ccc(S(=O)(=O)Nc2ccc3oc(C)c(C(C)=O)c3c2)cc1,2.59 µM (active),
CCCSC(=S)NC1CCS(=O)(=O)C1 (centres undefined),23.1 µM (active),

Compound,Potency,"activity change, negative = inhibition"
CC(=O)N1c2ccc(S(=O)(=O)N3CCC(C(=O)NC4CCCC(C)C4C)CC3)cc2CC1C (centres undefined),,0%
CC(Oc1ccc(F)cc1)C(=O)N1CCN(c2ncccn2)CC1 (centres undefined),,-3.2%
CC(=O)c1ccc(S(=O)(=O)N2CCC3(CC2)OCCO3)cc1,,1.56%
CCOC(=O)C1=C(C)N=c2s/c(=C\C(=O)OC)c(=O)n2C1c1ccc(OC)cc1 (centres undefined),,7.84%
CCOc1ccc(-n2c(SCC(=O)OC)nc3sc4c(c3c2=O)CCN(C)C4)cc1,,7.61%
Cc1ccc(-c2ccc(=O)n(Cc3ccc(F)cc3Cl)n2)cc1,,-0.564%
O=C(Nc1cccc(Cl)c1)C1CCCN(c2cnccn2)C1 (centres undefined),,15.8%
COc1ccc2[nH]c(C)c(CCN(Cc3cccs3)C(=S)Nc3ccccc3OC)c2c1,13 µM (active),
Cc1cccc(Nc2ccccc2C(=O)NCc2ccco2)c1C,,-5.52%
COc1cc(/C=C/C(=O)N2c3ccccc3Sc3ccc(C(F)(F)F)cc32)cc(OC)c1OC,9.2 µM (active),
CC(=O)c1c(C)[nH]c(C(=O)N2CCN(S(=O)(=O)c3ccc(F)c(F)c3)CC2)c1C,,8.13%
COc1ccc(-c2c(C)cc3oc(=O)cc(-c4ccccc4)c3c2C)cc1F,,19.1%
Cc1cccc(NC(=O)c2sc3nc4c(c(-c5ccco5)c3c2N)CCC4)c1,,-2.91%
COc1ccc(C)cc1NC(=O)C(OC(=O)c1cccc(S(=O)(=O)N(C)c2ccccc2)c1)c1ccccc1 (centres undefined),,-3.11%
CCOc1ccccc1-c1cc(C(=O)N2CCOCC2)c2ccccc2n1,,-25.2%
Cc1c(C(=O)NCCN(C)C)oc2ccc(S(=O)(=O)N3CCCC3)cc12,,13.6%
COc1cc(OC)c(C(=O)OC(C)C(=O)Nc2cc(C(F)(F)F)ccc2Cl)cc1OC (centres undefined),14.6 µM (active),
CN1CCN(S(=O)(=O)c2ccc(Nc3ccc(F)cc3)nc2)CC1,,0.234%
CCOC(=O)c1cccc(NC(=O)C2CCCN(S(=O)(=O)c3cnc[nH]3)C2)c1 (centres undefined),,-6.55%
Cc1nn(CC(=O)N2CCCCC2)c(=O)c2nn(-c3ccccc3)c(C)c12,,-1%

Compound,Potency,"activity change, negative = inhibition"
C[C@H]1CN([C@@H](C)CO)C(=O)Cc2cc(NC(=O)Cc3ccccc3)ccc2O[C@H]1CN(C)S(=O)(=O)c1cccs1,,-24.8%
COC(=O)Cc1ccc(OC(=O)C2CCN(S(=O)(=O)c3ccc(OC)c(OC)c3)CC2)cc1,,22.6%
CC1(c2ccc3ccccc3c2)NC(=O)N(CC(N)=O)C1=O (centres undefined),,-0.705%
Cc1ccc(C)c(C(=O)COC(=O)Cn2[nH]c(=O)c3ccccc3c2=O)c1,,-0.316%
O=[N+]([O-])c1ccccc1Nc1ccc(O)cc1,,-19%
C#CCOCCOCCOCCNc1nc(N2CCN(C(=O)[C@H](CCC(=O)O)n3cc(CN)nn3)CC2)nc(N2CCN(C(=O)[C@H](CCC(=O)O)n3cc(CN)nn3)CC2)n1,,7.9%
O=S1(=O)CCC(NC(=S)SCc2ccccc2Br)C1 (centres undefined),,15.4%
CCCCn1nc(C(=O)OCC(=O)Nc2sccc2C(N)=O)c2ccccc2c1=O,,10.7%
CCc1c(C)nc2c(-c3ccccc3)c(C)nn2c1Nc1ccc(NC(C)=O)cc1,16.4 µM (active),
O=C(CCS(=O)(=O)Cc1ccccc1)Nc1ccc2c(c1)OCCO2,,21.4%
COc1cc(C(=O)NCc2nnc(SCC(=O)c3ccc(Cl)cc3)o2)cc(OC)c1OC,,7.16%
O=C(NC(=S)Nc1ccccc1N1CCCCC1)c1ccc(F)cc1,,3.01%
O=C(Nc1ccc(Cl)cc1)OCc1cc(-c2ccccc2)on1,,4.31%
O=c1c2[nH]c3ccc(Cl)cc3c2ncn1Cc1ccccn1,,3.64%
CN(CC(=O)Nc1ccc(OC(F)F)cc1)S(=O)(=O)/C=C/c1ccccc1,,-12.2%
COc1ccc2oc(C(=O)N(CC(C)C)C3CCS(=O)(=O)C3)c(C)c2c1 (centres undefined),,2.82%
COC(=O)c1cc(NC(=O)c2ccco2)ccc1N1CCOCC1,,27.5%
CCC(=O)Nc1ccccc1N1CCN(S(C)(=O)=O)CC1,,8.38%
COc1ccc(NC(=O)CNC(=O)Cc2ccccc2)cc1OC,,1.57%
